Drawing on the supplement of paper PMC7156485, this text covers H1.0 immunofluorescence intensity for 32 molecules.
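Further: TDF is a line of transformed human dermal fibroblasts of mesenchymal origin.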

The test system of one experiment is TDF. Description: H1.0 immunofluorescence intensity relative to DMSO (% of DMSO); higher = stronger H1.0 induction, active = 120 or more. The note with it: concentration: 10 µM; 24 h. Summed up:
(§1)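 Using 384-well plates with 800 cells per well in RPMI plus 10% FBS, HCC1569 and TDF cells were exposed to compounds at 10 µM, in triplicate, for 24 h at 37 °C. Imaging of six fields per well at ×10 followed H1.0 and DAPI staining. The reported quantity, H1.0 nuclear intensity or cell number, is a median of replicates given as percent of the plate control, and HCC1569 values were smoothed for positional effects.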
Take `CCN1CC2(OC(=O)c3ccccc3NC(C)=O)CCC(OC)C34C1C(CC23)C1(O)CC(OC)C2CC4C1(O)C2OC` (configuration not stated) [Lappaconitine]: the H1.0 immunofluorescence intensity is 100 (inactive).

For the molecule `COC1=CC2C3Cc4ccc(OC)c(O)c4C2(CCN3C)CC1=O` (configuration not stated) [Sinomenine], the H1.0 immunofluorescence intensity is 94.1 (inactive).

Take `CC1=C2C(=O)C3C(CC=C4CC(O)CCC43C)C2CCC12OC1CC(C)CNC1C2C` (configuration not stated) [Jervine]: the H1.0 immunofluorescence intensity is 94.3 (inactive).

Take `Cn1ncnc1COc1nn2c(-c3c(F)cccc3F)nnc2cc1C1CCC1`: the H1.0 immunofluorescence intensity is 93.6 (inactive).

Regarding `CC1CCC2(NC1)OC1CC3C4CC=C5CC(O)CCC5(C)C4CCC3(C)C1C2C` (configuration not stated) [Solasodine], the H1.0 immunofluorescence intensity was 100 (inactive).

With `C[C@]12CC[C@@H](O)C[C@@H]1CC[C@@H]1[C@@H]2CC[C@]2(C)[C@@H](O)CC[C@@H]12` [5alpha-Androstane-3alpha,17beta-diol], the H1.0 immunofluorescence intensity is 97.3 (inactive).

For another experiment, the system named is HCC1569. Description: H1.0 immunofluorescence intensity relative to DMSO (% of DMSO); higher = stronger H1.0 induction, active = 140 or more. The note with it: concentration: 10 µM; 24 h. In short, it runs like this: as §1
As to `OCC1CCCN2CCCCC12` (configuration not stated) [Lupinine], the H1.0 immunofluorescence intensity was 84.3 (inactive).

Regarding `CCN1CC2(COC)CCC(OC)C34C5CC6C(OC)CC7(OCOC7(C(O)C23)C14)C5C6OC` (configuration not stated) [Delcorine], the H1.0 immunofluorescence intensity was 94.3 (inactive).

In the case of `CC(O)C(C)OC(=O)C1CC2c3cccc4c3c(cn4C(C)C)CC2N(C)C1.O=C(O)C=CC(=O)O` (configuration not stated) [LY-53,857 maleate], the H1.0 immunofluorescence intensity was 90.5 (inactive).

Take `O=C(O)c1nn(Cc2ccc(Cl)cc2Cl)c2ccccc12` [Lonidamine]: the H1.0 immunofluorescence intensity was 92.3 (inactive).

In the case of `Cl.NCC(O)c1cc(O)c(O)cc1F` (configuration not stated) [6-Fluoronorepinephrine hydrochloride], the H1.0 immunofluorescence intensity was 83.2 (inactive).

In the case of `Cl.Cl.Clc1ccc(N2CC3CCC(C2)N3)nn1`, the H1.0 immunofluorescence intensity was 95.7 (inactive).

Take `O=C1Nc2ccc3ncsc3c2C1=Cc1cnc[nH]1` [PKR Inhibitor]: the H1.0 immunofluorescence intensity was 136 (inactive).

As to `BrC1C(Br)C(Br)C(Br)C(Br)C1Br` (configuration not stated), the H1.0 immunofluorescence intensity was 111 (inactive).

For `CCCN1CC(CSC)CC2c3cccc4[nH]cc(c34)CC21.CS(=O)(=O)O` (configuration not stated) [Pergolide methanesulfonate], the H1.0 immunofluorescence intensity was 94.4 (inactive).

For `NC(CCCCCP(=O)(O)O)C(=O)O` (stereo not drawn) [D(-)-2-Amino-7-phosphonoheptanoic acid], the H1.0 immunofluorescence intensity is 99.2 (inactive).

Regarding `Cl.Cl.Fc1ccc(C(OCCN2CCN(CCCc3ccccc3)CC2)c2ccc(F)cc2)cc1`, the H1.0 immunofluorescence intensity is 124 (inactive).

On to `CN1C2CCC1CC(OC(=O)C(CO)c1ccccc1)C2` (configuration not stated) [Hyoscyamine], for which the H1.0 immunofluorescence intensity is 94.8 (inactive).

Consider `Br.CN1C2CC(OC(=O)C(CO)c3ccccc3)CC1C(O)C2` (configuration not stated) [Anisodamine], for which the H1.0 immunofluorescence intensity was 94.6 (inactive).

In the case of `CC12CCC3C(CCC4CC(O)CCC43C)C1CCC2=O` (configuration not stated) [Androsterone], the H1.0 immunofluorescence intensity was 107 (inactive).

Take `Cc1nc(-c2ccc(-c3ccc(C(=O)N4CCc5cc6c(cc54)C4(CCN(C)CC4)CO6)cc3)c(C)c2)no1.Cl`: the H1.0 immunofluorescence intensity is 150 (active).

Turning to `CNCC(O)c1ccc(O)cc1` (racemic), the H1.0 immunofluorescence intensity is 103 (inactive).

Consider `CCC1C(C)=NN=C(c2ccc(OC)c(OC)c2)c2cc(OC)c(OC)cc21` (configuration not stated), for which the H1.0 immunofluorescence intensity was 90.9 (inactive).

On to `CCCCCC=CCC=CCC=CCC=CCCCC(=O)NCC(=O)O` [N-arachidonylglycine], for which the H1.0 immunofluorescence intensity was 99.6 (inactive).

Turning to `CC=C1CN2CCC34C(=C(CC=O)C1CC23)Nc1ccccc14` (configuration not stated) [Norfluorocurarine], the H1.0 immunofluorescence intensity was 96.3 (inactive).

For the molecule `C[N+]1(C)C2CCC1CC(OC(=O)c1c[nH]c3ccccc13)C2.[I-]` (configuration not stated) [3-Tropanylindole-3-carboxylate methiodide], the H1.0 immunofluorescence intensity is 114 (inactive).

For `COc1ccc(CCN2CCC(Nc3nc4ccccc4n3Cc3ccc(F)cc3)CC2)cc1` [Astemizole], the H1.0 immunofluorescence intensity was 143 (active).

With `CC(C)C1C(=O)OC2CCN3CC=C(COC(=O)C(C)(O)C1(C)O)C23` (configuration not stated) [Trichodesmine], the H1.0 immunofluorescence intensity is 89.8 (inactive).

On to `Cl.N[C@@H](CCl)C(=O)O` [beta-Chloro-L-alanine hydrochloride], for which the H1.0 immunofluorescence intensity was 91.9 (inactive).

Turning to `CC(=O)C1CCC2C3CCC4CC(O)CCC4(C)C3C(=O)CC12C` (stereo not drawn) [5alpha-Pregnan-3alpha-ol-11,20-dione], the H1.0 immunofluorescence intensity was 98.7 (inactive).

For the molecule `C#C[C@]1(O)CC[C@H]2[C@@H]3CC[C@H]4Cc5nc6nc7ccccc7n6cc5C[C@]4(C)[C@H]3CC[C@@]21C`, the H1.0 immunofluorescence intensity is 145 (active).

Take `NC(=O)c1cc(N2CC2)c([N+](=O)[O-])cc1[N+](=O)[O-]`: the H1.0 immunofluorescence intensity is 91.7 (inactive).
